The full list was thinned out, with hits kept by preference.
VCAM1 TNFa pot: potentiators of TNFa-induced VCAM1 expression, primary screen, imaging, HUVEC, TNFa stimulus, immunofluorescence; HUVEC TNFa-stimulated VCAM-1 immunofluorescence, high-content imaging; scaled per plate to unstimulated/TNFa-only wells; activation, % at 2 µM; 93,000 tested, 0.19% active;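 active = activation above the screen mean plus 3 SD, with well images confirming the hit on visual review, cut at about 28% in these data, passing the limit was not always enough; inconclusive = activation above that limit but images do not confirm it; inactive = activation not above that limit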;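 also: signal is the number of cytoplasmic VCAM-1 stained grains per positive cell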
VCAM1 pot conf: potentiators of TNFa-induced VCAM1 expression, confirmation, imaging, HUVEC, triplicate retest; 230 tested, under 10 active; activation, % at 2 µM; shares compounds with VCAM1 TNFa pot; HUVEC TNFa-stimulated VCAM-1 immunofluorescence imaging; AID 1034, 2008;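 active = activation above 30% in triplicate retests at 2 µM, then confirmed by visual review of the well images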;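 also: scaled per plate between unstimulated and TNFa-stimulated DMSO control wells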
An asterisk follows results filed as active; ? = inconclusive.

SMILES	VCAM1 TNFa pot	others
CCN(Cc1ccccc1)C(=O)Cn1c(=O)n(CC(=O)NCc2ccco2)c(=O)c2sccc21	-9
O=C(O)c1cccc(COCC(F)(F)C(F)F)c1	0
COc1ccc2oc(=O)c(C(C)=O)cc2c1	2
COc1ccc(-c2nc(-c3cccc(C)c3)no2)cc1OC	54*	VCAM1 pot conf=-17
C=CCOc1cccc(C2/C(=C(\O)c3ccc(F)cc3)C(=O)C(=O)N2CCN(C)C)c1 (stereo unspecified)	-12
COc1ccccc1C(=O)Nc1ccc2c(c1)nc(CN1CCN(C(C)=O)CC1)n2C	-90
Cc1ccc2c(c1)N=C(c1ccc(F)cc1)CO2	-9
Cn1c(C(=O)NCc2ccccc2)cc2oc3ccccc3c21	6
COC(=O)c1ccc(C)c(NS(=O)(=O)c2ccc(OC)cc2)c1	32*	VCAM1 pot conf=-59
CCn1c(=O)cc(OCC(=O)Nc2ccccc2N2CCN(C)CC2)c2ccccc21	-8
O=C(Nc1ccccc1Cl)c1ccn[nH]1	-1
CCOC(=O)C1=C(C)NC(C)=C(C(=O)OCC)C1C(=O)OC1CCOC1=O (stereo unspecified)	-7
CCOC(=O)/C(=C\c1cccnc1)C(=O)c1cc(C(C)=O)c(Nc2ccccc2)s1	-54
Cc1csc(NC(=O)CCCSc2nc3ccccc3s2)n1	-11
CCCn1nnnc1NCc1ccccc1OCc1ccc(F)cc1	28
O=C(Cn1cnc2ccccc2c1=O)N1CCN(Cc2ccccc2)CC1	-5
C/C(=N\NC(=O)Cc1cccn1C)c1ccc2ccccc2c1	?	VCAM1 pot conf=-4
Cc1nccn1CC(O)COC1CCCCC1 (stereo unspecified)	?	VCAM1 pot conf=-20
C=CCOn1c(=O)c(=O)n(OCc2ccccc2)c2ccccc21	96*	VCAM1 pot conf=-15
Cc1cc(C)c(S(=O)(=O)Nc2ccc3c4c(cccc24)CC3)c(C)c1	-89
CCN(CC)C(=O)CN(c1ccc(Cl)cc1)S(=O)(=O)c1ccccc1	-100
CCOC(=O)c1nnn(-c2ccccc2)c1C	-14
COc1ccc([N+](=O)[O-])cc1COc1ccc2c(-c3ccccc3)cc(=O)oc2c1	-2
CN1CCN(c2ccccc2NC(=O)c2ccc(OCc3ccccc3)cc2)CC1	7
COc1ccc(C(=O)Nc2nc3ccccc3[nH]2)cc1OC	-7
SMILES	VCAM1 TNFa pot	others
NNC(=O)c1cccc(COc2ccccc2Br)c1	-9
CCOC(=O)c1cnc(-n2nc(C)cc2C)nc1Nc1ccc(C)cc1	7
Cc1cc(C)cc(OCCCCCNCCO)c1	-96
O=C(Nc1ccccc1)N(CCN1CCOCC1)Cc1ccccc1F	10
O=C(Nc1ccc(-c2nc3cc(Cl)ccc3o2)cc1)C1CCCO1 (stereo unspecified)	34
Cc1cc(C)n(-c2ccc(C(=O)OCC(=O)Nc3ccc(Cl)c(S(=O)(=O)N(C)C)c3)cc2)n1	0
COc1ccc2cc(CN(Cc3cccs3)Cc3nnnn3Cc3ccccc3)c(=O)[nH]c2c1	-1
CCCCP(=O)(CCCC)Cc1ccccc1O	-6
Cc1cc(/C=N/n2cnnc2)c(C)n1-c1ccc(C(=O)O)cc1	-7
N#C/C(=C(/O)CN1CCOCC1)c1nc2ccccc2s1	18
Cc1cc(OCc2nc(-c3cccs3)no2)cc(C)c1Cl	-6
O=C(CS(=O)(=O)Cc1ccccc1)Nc1nc2ccccc2s1	-22
Cc1ccccc1-n1c(=O)c(C#N)cc2c(=O)n3ccccc3nc21	8
COc1ccc(C)cc1NC(=O)COC(=O)C1CC1	56*	VCAM1 pot conf=-14
CCc1ccc(NC(=O)Cn2c(=O)n(CCCC(=O)NCc3ccco3)c(=O)c3ccccc32)cc1	?	VCAM1 pot conf=-16
Cc1nn2c(N)csc2nc1=O	-9
COc1ccc(Br)cc1S(=O)(=O)n1ccnc1C	-6
O=C(CCCn1c(=O)c2ccccc2n(CC(=O)NCc2ccco2)c1=O)NCc1ccco1	?	VCAM1 pot conf=-21
c1nc(N2CCOCC2)c2sc3nc(N4CCOCC4)c4c(c3c2n1)CCCC4	-8
Cc1nn(-c2ccccc2)c2c1C(c1c(C)[nH]c(C#N)c1C)C(C#N)=C(N)O2 (stereo unspecified)	-8
Cc1cn(C(=O)c2ccccc2)c(=S)n1-c1ccc(Cl)cc1	-18
CC(C)Oc1ccc(N2CC(C(=O)Nc3ccccc3F)CC2=O)cc1 (stereo unspecified)	1
CCn1cc(C(=O)NCc2ccco2)c2cc(OC)c(OC)cc2c1=O	?	VCAM1 pot conf=-10
O=C(Oc1ccc2ccc(=O)oc2c1)N1CCOCC1	-90
COCCCNC(=O)CC(NS(=O)(=O)c1ccc(F)cc1)c1ccc(OC)cc1 (stereo unspecified)	-2
SMILES	VCAM1 TNFa pot	others
CC(C)NC(=O)CSc1nnc(-c2ccc(C(C)(C)C)cc2)n1C	?	VCAM1 pot conf=-15
O=C(COc1ccc(Br)cc1)N1CCN(c2ccccc2)CC1	8
CS(=O)(=O)c1nc(-c2ccco2)cc(C(F)(F)F)n1	0
COc1ccnc(Oc2ccc(C)cc2)c1C#N	33
Cc1cc2c(cc1C)N(C(=O)CSc1nncn1C)C(C)(C)c1ssc(=S)c1-2	-33
CCOC(=O)CNC(=O)c1cc(C)oc1C	-3
Cc1cccc(CCNS(=O)(=O)c2ccc3c(c2)oc(=O)n3C)c1	111*	VCAM1 pot conf=-14
COc1ccc(C)cc1NC(=O)CN(Cc1nnc(-c2ccc(Cl)cc2)o1)C1CCCC1	-1
COC(=O)C(C)Sc1nnc(-c2ccncc2)o1 (stereo unspecified)	-19
COC(=O)Cn1cc(C(=O)C2CC2)c2ccccc21	54*	VCAM1 pot conf=-11
N#Cc1c(NC(=O)CCC(=O)O)sc2c1CCCC2	?	VCAM1 pot conf=-13
CCOC(=O)C1=C(CSc2nc3c(cc2C#N)CN(C)CC3)OC(N)=C(C#N)C1c1ccccc1 (stereo unspecified)	-96
CCCOc1ccc(CC(=O)NCc2ccco2)cc1OC	-2
CC(C)CC1NC(=O)N(CC(=O)c2ccc3c(c2)OCCO3)C1=O (stereo unspecified)	-8
C=CCNC(=O)CCCOc1ccc(C)cc1	1
COc1ccc(-c2nc(C#N)c(N3CC(C)OC(C)C3)o2)cc1OC (stereo unspecified)	4
O=C(CSc1nc2ccccc2[nH]1)Nc1ccccc1N1CCOCC1	48*	VCAM1 pot conf=-6
c1ccc2c(c1)nc1n2CCN1	9
Cc1cc2ncn(C(=O)N3CCC(C)CC3)c2cc1C	25
Cc1ccccc1Cn1nnc2c1C(=O)c1ccccc1C2=O	46*	VCAM1 pot conf=-13
CS(=O)(=O)N(CC(=O)N1CCOCC1)c1ccc2c(c1)OCO2	-17
COc1ccc(/C=N/n2c(-c3ccco3)nc3ccccc3c2=O)cc1	3
CC(=N\Nc1ccccc1)/C(=N/O)C(=O)Nc1ccccc1	5
COc1ccc(OCC(=O)N2CC3(C)CC2CC(C)(C)C3)cc1 (stereo unspecified)	-18
CCc1nnc(NC(=O)c2cc3c(s2)CCCCC3)s1	9
SMILES	VCAM1 TNFa pot	others
COc1nc(Nc2ccc(C(C)C)cc2)nc(OC)n1	47*	VCAM1 pot conf=0
Cc1nccn1CC(O)COc1ccccc1 (stereo unspecified)	8
CC1CCN(C(=O)CSc2nncn2C)CC1	0
COc1ccccc1C(=O)NCc1ccccc1	22
CCCCCCc1cc2cc(C(=O)NCc3ccccc3)c(=N)oc2cc1O	51*	VCAM1 pot conf=-6
CC(C)C(OC(=O)c1ccco1)C(=O)NCc1ccccc1 (stereo unspecified)	-18
O=C(Cn1cnc2c(nnn2-c2ccc(F)cc2)c1=O)NCc1ccco1	8

Screening results: PubChem BioAssay, Columbia University Molecular Screening Center
